In PubChem BioAssay AID2283145 (EPA ToxCast):
Inconclusive results are not listed. Calls of active or inactive are those of the source. Rule for the calls: active = hit-call score of the fitted dose curve at least 0.9, where 1 is the maximum; inconclusive = response in the unintended direction; inactive = score below 0.9.

Biological target: human Cyclin-Dependent Kinase 6 (CDK6), CDK6 (gene 1021) (UniProt Q00534)
Assay: NVS_ENZ_hCDK6: NovaScreen (NVS) Enzymatic Assay for human Cyclin-Dependent Kinase 6 (CDK6)
Description: NVS_ENZ_hCDK6 is a biochemical, single-readout assay that uses extracted gene-proteins in a cell-free assay. Measurements were taken 1 hour after chemical dosing in a 384-well plate.NVS_ENZ_hCDK6 is one of one assay component(s) measured or calculated from the NVS_ENZ_hCDK6 assay. It is designed to make measurements of enzyme activity, a form of enzyme reporter, as detected with fluorescence intensity signals by Fluorescence and electrophoretic mobility shift technology.Data from the assay component NVS_ENZ_hCDK6 was analyzed into 1 assay endpoint. This assay endpoint, NVS_ENZ_hCDK6, was analyzed in the positive analysis fitting direction relative to DMSO as the negative control and baseline of activity. Using a type of enzyme reporter, loss-of-signal activity can be used to understand changes in the enzymatic activity as they relate to the gene CDK6. Furthermore, this assay endpoint can be referred to as a primary readout, because this assay has produced multiple assay endpoints where this one serves a enzymatic activity function. To generalize the intended target to other relatable targets, this assay endpoint is annotated to the kinase intended target family, where the subfamily is serine/threonine kinase.
Binding assays used specific radioligands (tritiated, iodinated) with non-radioactive competitive displacement ligands in agonist or antagonist protocols (as indicated) and various reference compounds and inhibitors to titrate specific binding to receptors and transporters. Most enzyme assays (CYPs, kinases, phosphatases, proteases, HDACs) used recombinant protein and specific substrates (fluorescence mostly, some colorimetric and radioactive) and inhibitors, followed by a biochemical separation of substrate and product. All assays for the biochemical HTS were initially run in duplicate at a single concentration (10 uM for CYP450 assays and 25 uM for all others). […] Each assay was run with positive and negative controls, and concurrent controls on every plate. The follow-up (secondary) screen tested active chemical-pairs in concentration series, as well as a few additional assays not tested in the primary screen, some selected negative inactives, and several cases re-run in the concentration series for confirmatory purposes.

Chain of human Cyclin-Dependent Kinase 6 (CDK6), CDK6 (gene 1021) (Q00534 whole entry, looked up): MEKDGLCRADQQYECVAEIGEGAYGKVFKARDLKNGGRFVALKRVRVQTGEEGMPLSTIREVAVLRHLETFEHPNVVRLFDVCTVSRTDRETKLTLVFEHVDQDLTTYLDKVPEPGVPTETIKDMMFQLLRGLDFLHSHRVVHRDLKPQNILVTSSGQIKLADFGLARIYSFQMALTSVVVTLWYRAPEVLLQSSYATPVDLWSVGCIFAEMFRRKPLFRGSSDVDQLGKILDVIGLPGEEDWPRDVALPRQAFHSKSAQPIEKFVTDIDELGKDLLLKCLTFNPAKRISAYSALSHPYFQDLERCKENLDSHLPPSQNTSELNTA

Q: Which outcome does the source give for `Nc1c(Cl)c(Cl)nc(C(=O)O)c1Cl` here?
A: Its outcome is “inactive”.

Q: Which AC50 does the source give for `S=C(S)NCCNC(=S)S.[Mn+2].[S-]C([S-])=NCCN=C([S-])[S-].[Zn+2]` here?
A: Its AC50 is 9.65 µM (active).

Q: `CN(C)[C@@H]1C(=O)C(C(N)=O)=C(O)[C@@]2(O)C(=O)C3=C(O)c4c(O)cccc4[C@@](C)(O)[C@H]3[C@H](O)[C@@H]12` was tested. Which AC50 did it give?
A: The AC50 was 23.1 µM (active).

Q: Which AC50 does the source give for `S=C([S-])NCCNC(=S)[S-].[Mn+2]` here?
A: The AC50 was 10.5 µM (active).
